Activity calls are given as the source filed them.

Test [1] is described as follows: binders of probe aFSTL3 on microarray, primary screen, stem cell growth factor project, biochemical, small-molecule microarray, fluorescence 635/667 (AID 1064).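 Note: measures binding of the biotinylated anti-FSTL3 antibody to printed compounds.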 As to conditions: higher = more signal.
The nature of test [2]: binders from COS7 lysate, DM2A8 probe, primary screen, torsin A project, cell lysate, small-molecule microarray, fluorescence 635/667 (AID 1065). The conditions noted are these: higher = more signal, COS7 lysate expressing mutant human TOR1A.
The nature of test [3]: binders of probe aFGF2 on microarray, primary screen, stem cell growth factor project, biochemical, small-molecule microarray, fluorescence 635/667 (AID 1067).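 Note: measures binding of biotinylated aFGF2 protein to printed compounds on slides; z-score merges feature fluorescence and signal-to-noise across triplicate slides.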 As to conditions: higher = more signal.
The nature of test [4]: binders of probe aFGF10 on microarray, primary screen, stem cell growth factor project, biochemical, small-molecule microarray, fluorescence 635/667 (AID 1071).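 Note: score merges 667 nm spot intensity and signal to noise from triplicate slides.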 As to conditions: higher = more signal.
Test [5] deals with Neurogenic locus notch homolog protein 2 (Homo sapiens) (UniProt Q04721). As to the kind of experiment: Notch2 binders on small-molecule microarrays, primary screen, biochemical, small-molecule microarray, 635 nm fluorescence, stem cell growth factors (AID 1073). The conditions noted are these: Notch2 binding, higher = more signal.
In test [6] the target is Pro-neuregulin-1, membrane-bound isoform (Homo sapiens) (UniProt Q02297). In words: NRG1 binders on small-molecule microarrays, primary screen, psychiatric disease protein project, biochemical, small-molecule microarray, fluorescence 635/667 (AID 1075).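 Note: score combines 667 nm spot fluorescence with signal to noise.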 As to conditions: NRG1 binding, 635 nm fluorescence, higher = more signal.
Sequence of Pro-neuregulin-1, membrane-bound isoform (Homo sapiens) (Q02297 whole entry, looked up, the tested form may be a part, canonical isoform): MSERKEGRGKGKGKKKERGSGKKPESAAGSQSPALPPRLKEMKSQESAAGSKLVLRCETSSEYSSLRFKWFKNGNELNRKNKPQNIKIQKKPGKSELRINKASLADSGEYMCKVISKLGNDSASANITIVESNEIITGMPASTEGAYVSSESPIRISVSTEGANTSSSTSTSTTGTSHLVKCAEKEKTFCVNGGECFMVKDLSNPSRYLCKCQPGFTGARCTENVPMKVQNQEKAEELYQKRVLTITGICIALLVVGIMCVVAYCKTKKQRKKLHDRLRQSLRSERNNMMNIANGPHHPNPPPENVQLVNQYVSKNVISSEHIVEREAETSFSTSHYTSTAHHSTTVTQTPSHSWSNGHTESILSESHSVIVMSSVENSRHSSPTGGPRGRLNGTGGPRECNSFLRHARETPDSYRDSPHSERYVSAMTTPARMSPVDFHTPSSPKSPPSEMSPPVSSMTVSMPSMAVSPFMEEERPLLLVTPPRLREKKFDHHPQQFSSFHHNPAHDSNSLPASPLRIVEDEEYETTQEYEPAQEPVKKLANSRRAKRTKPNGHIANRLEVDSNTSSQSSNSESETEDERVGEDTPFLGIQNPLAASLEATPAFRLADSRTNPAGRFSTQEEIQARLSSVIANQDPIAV
The subject of test [7] is Neuregulin-1 EGF-like domain. In words: binders of neuregulin-1 EGF-like domain, primary screen, biochemical, small-molecule microarray, 635 nm fluorescence (AID 1081).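 Note: binding of the protein to compounds printed on small-molecule microarray slides.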 The conditions noted are these: small-molecule microarray binding, higher = more signal.
Test [8] in a line: FRG1 promoter luciferase signal modulators, primary screen, FRG1 inhibition for FSHD, cell-based, C2C12 myotubes, firefly/Renilla luciferase, luminescence (AID 1084). The conditions noted are these: higher = more signal, called active from +8 up or from −8 down.
Test [9] can be described thus: binders of probe aFST on microarray, primary screen, stem cell growth factor project, biochemical, small-molecule microarray, fluorescence 635/667 (AID 1086).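 Note: score merges 667 nm fluorescence with signal-to-noise of each printed compound spot.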 As to conditions: higher = more signal.
Test [10] in a line: binders of probe aHhip on microarray, primary screen, stem cell growth factor project, biochemical, small-molecule microarray, fluorescence 635/667 (AID 1087).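 Note: score merges spot fluorescence at 667nm with spot signal to noise ratio.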 The conditions noted are these: higher = more signal.
For test [11], the system named is PRMT1 (protein arginine N-methyltransferase 1). In words: PRMT1 binders on small-molecule microarrays, primary screen, biochemical, small-molecule microarray, 635 nm fluorescence (AID 1088).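 Note: binding of Prmt1 protein to compounds spotted on small-molecule microarray slides.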 The conditions noted are these: small-molecule microarray binding, higher = more signal.
Test [12] is described as follows: yeast growth modulation, basal conditions, primary screen, YJM789 clinical isolate, OD600, 24 h (AID 1089).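 Note: growth of clinical yeast isolate S. cerevisiae YJM 789 seeded 1000 cells per well; test concentration not given here.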 As to conditions: S. cerevisiae YJM789 growth, higher = more signal, called active from +8 up or from −8 down.
Test [13] can be described thus: fission yeast growth modulation, primary screen, strain 972, OD600, 24 h, no modulator (AID 1090).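 Note: basal condition with compound alone and no growth modifier present; test concentration not given here.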 As to conditions: S. pombe 972 growth, higher = more signal, called active from +8 up or from −8 down.
Test [14] is described as follows: S. cerevisiae growth modulation with rapamycin, primary screen, strain BY4716, OD600, 96 h (AID 1091). Note: test concentration not given here. The conditions noted are these: higher = more signal, called active from +8 up or from −8 down.
The target of test [15] is Torsin-1A-interacting protein 2 (Homo sapiens) (UniProt Q8NFQ8). In words: LULL1 binders on small-molecule microarray, primary screen, cell lysate, human LULL1 lysate, 635/667 nm fluorescence (AID 1092).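 Note: probe is lysate of COS7 cells overexpressing human LULL1; score merges per-feature 667 nm fluorescence with signal-to-noise.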 As to conditions: hLULL1 lysate binding, 635 nm fluorescence, higher = more signal.
Sequence of Torsin-1A-interacting protein 2 (Homo sapiens) (Q8NFQ8 whole entry, looked up): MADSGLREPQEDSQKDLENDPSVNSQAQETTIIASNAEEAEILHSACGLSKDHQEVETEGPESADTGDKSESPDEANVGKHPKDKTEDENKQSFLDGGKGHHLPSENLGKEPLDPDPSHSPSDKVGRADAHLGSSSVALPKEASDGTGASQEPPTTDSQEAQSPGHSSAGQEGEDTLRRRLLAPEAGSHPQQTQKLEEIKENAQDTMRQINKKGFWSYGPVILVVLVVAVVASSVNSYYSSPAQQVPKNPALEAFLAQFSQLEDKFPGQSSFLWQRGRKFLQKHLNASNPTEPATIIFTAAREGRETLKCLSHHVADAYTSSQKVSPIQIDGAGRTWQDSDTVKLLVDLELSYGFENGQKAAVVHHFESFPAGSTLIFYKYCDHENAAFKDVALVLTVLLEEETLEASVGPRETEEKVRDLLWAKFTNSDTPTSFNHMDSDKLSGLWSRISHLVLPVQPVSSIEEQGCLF
A short description of test [16]: E. coli growth modulation, two-sided OD650, primary screen, E. coli filamentation project, strain DRC41, 24 h (AID 1093).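 Note: MC1000 strain lacking acrAB efflux and sulA so SOS filamentation is blocked; test concentration not given here.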 As to conditions: OD650, 24 h, higher = more signal, called active from +8 up or from −8 down.
Test [17] is described as follows: small-molecule microarray binders of probe aLefty2, primary screen, biochemical, biotinylated probe, 635/667 nm fluorescence (AID 1094).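 Note: score merges spot fluorescence near 667 nm with spot signal-to-noise ratio.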 The conditions noted are these: higher = more signal.
Test [18] has as its system Noggin (protein binding on small-molecule microarray). As to the kind of experiment: Noggin binders on small-molecule microarray, primary screen, biochemical, 635/667 nm fluorescence (AID 1095).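 Note: score merges 667 nm feature fluorescence with signal to noise over triplicate slides.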 The conditions noted are these: 635 nm fluorescence, higher = more signal.
Test [19] addresses Neurogenic locus notch homolog protein 3 (Homo sapiens) (UniProt Q9UM47). In words: NOTCH3 binders on small-molecule microarray, primary screen, biochemical, 635/667 nm fluorescence (AID 1096). As to conditions: NOTCH3 binding, 635 nm fluorescence, higher = more signal.
Test [20] is described as follows: small-molecule microarray binders of probe aEGFR, primary screen, biochemical, biotinylated probe, 635/667 nm fluorescence (AID 1097).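 Note: probe is a biotinylated anti-EGFR antibody binding compounds printed on slides; score combines fluorescence near 667 nm and signal to noise of each spot.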 As to conditions: higher = more signal.

Sequence of Neurogenic locus notch homolog protein 3 (Homo sapiens) (Q9UM47 whole entry, looked up): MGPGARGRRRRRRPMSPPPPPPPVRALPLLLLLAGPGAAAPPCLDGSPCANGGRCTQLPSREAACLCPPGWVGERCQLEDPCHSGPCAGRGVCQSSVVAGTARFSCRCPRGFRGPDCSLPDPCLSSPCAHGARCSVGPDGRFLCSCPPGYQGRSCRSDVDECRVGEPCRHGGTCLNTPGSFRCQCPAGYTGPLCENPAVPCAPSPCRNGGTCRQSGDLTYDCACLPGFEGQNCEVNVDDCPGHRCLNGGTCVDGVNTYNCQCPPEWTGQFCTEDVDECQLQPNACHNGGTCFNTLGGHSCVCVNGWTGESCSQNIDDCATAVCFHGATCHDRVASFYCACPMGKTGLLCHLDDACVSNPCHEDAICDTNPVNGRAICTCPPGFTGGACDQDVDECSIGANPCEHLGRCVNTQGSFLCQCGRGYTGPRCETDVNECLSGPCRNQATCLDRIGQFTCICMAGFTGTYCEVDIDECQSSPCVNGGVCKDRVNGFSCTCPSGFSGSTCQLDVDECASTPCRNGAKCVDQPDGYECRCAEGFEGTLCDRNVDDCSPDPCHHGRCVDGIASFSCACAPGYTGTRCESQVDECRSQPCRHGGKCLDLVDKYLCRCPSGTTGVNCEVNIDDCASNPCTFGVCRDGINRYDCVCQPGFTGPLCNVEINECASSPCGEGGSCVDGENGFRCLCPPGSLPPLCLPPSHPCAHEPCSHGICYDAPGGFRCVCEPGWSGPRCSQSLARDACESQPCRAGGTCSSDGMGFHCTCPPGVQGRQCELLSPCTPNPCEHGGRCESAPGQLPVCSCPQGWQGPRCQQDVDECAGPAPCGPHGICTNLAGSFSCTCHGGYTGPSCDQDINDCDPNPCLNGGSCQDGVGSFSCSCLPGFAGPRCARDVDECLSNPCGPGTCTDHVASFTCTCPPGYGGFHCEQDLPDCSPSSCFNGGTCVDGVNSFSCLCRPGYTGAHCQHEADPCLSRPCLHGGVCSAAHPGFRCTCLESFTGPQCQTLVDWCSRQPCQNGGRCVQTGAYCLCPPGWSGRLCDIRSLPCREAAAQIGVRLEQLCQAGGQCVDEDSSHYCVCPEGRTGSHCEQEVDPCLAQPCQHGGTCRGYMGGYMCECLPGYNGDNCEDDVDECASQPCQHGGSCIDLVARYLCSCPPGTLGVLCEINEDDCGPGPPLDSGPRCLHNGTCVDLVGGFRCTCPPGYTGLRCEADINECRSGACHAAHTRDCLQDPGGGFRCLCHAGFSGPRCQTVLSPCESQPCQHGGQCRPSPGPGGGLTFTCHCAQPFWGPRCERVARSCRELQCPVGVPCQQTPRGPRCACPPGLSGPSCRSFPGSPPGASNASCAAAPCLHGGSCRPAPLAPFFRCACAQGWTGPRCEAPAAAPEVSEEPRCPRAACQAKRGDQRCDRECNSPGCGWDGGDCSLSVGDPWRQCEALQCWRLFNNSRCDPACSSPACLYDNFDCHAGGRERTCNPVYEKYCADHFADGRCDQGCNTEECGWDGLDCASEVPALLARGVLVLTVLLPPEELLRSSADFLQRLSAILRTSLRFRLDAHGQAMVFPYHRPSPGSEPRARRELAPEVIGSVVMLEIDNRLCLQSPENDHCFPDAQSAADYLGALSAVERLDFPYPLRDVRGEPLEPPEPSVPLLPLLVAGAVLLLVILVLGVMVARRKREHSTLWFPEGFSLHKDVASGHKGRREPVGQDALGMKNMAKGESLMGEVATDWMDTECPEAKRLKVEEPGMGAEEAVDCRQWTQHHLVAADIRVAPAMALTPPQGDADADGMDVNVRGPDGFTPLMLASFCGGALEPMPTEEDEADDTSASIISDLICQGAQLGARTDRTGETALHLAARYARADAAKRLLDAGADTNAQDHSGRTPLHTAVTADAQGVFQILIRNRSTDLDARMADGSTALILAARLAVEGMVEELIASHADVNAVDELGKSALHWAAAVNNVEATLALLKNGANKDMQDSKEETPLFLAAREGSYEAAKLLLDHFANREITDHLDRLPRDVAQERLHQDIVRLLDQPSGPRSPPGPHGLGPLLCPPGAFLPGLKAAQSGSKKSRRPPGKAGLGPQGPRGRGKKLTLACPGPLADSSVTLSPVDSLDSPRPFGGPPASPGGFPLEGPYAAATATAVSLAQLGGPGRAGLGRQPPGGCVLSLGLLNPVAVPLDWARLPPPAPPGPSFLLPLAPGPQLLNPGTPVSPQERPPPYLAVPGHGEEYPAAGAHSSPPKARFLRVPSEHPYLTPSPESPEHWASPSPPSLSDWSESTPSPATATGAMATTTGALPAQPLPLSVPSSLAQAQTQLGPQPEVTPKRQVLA

Regarding `CCOC(=O)C[C@H]1[C@H](OC(=O)Cc2ccc3c(c2)OCO3)[C@@H](NC(=O)c2ccc3ccccc3n2)c2cc(OCCCO)ccc2N1C(=O)c1ccccc1`, the composite z-score was -0.0059 in test [1]; 0.111 in [2]; 0.051 in test [3]; 0.202 in [4]; 0.64 in test [5]; 0.405 in [6]. Also, the composite z-score in test [7] was -0.111; in [9], 0.23; in [10], -0.069; in test [11], 0.299; in [15], 0.604; in test [17], 0.0209. In addition, the results for the composite z-score in test [18], in test [19] and in test [20] were 0.257, 0.363 and -0.0039, respectively. Also, the z-score is 1.15 (inactive) in [8]; 0.131 (inactive) in test [12]; -0.931 (inactive) in test [13]; 0.336 (inactive) in test [14]; 0.887 (inactive) in test [16].

Regarding `O=C1C2C=CC(C(O)c3cccc(O)c3)N(Nc3ccc([N+](=O)[O-])cc3)C2C(=O)N1c1ccccc1` (stereo not given), the composite z-score in test [1] was -0.171; in test [2] it was 0.325; in test [3], -0.0133; in test [4], 0.765; in test [5] it was 0.719; in test [6] it was 0.0076. For the same compound, the composite z-score in test [7] is 0.63; in test [9] it was 0.441; in test [10] it was -0.136; in [11], 0.622; in test [15] it was 1.87; in test [17] it was -0.021. In addition, the figures for the composite z-score in test [18], in [19] and in test [20] were 0.196, 0.715 and -0.0041, respectively. Further, the z-score in test [8] is 0.125 (inactive); in [12], 0.706 (inactive); in test [13], 0.667 (inactive); in test [14] it was 1.3 (inactive); in test [16], 0.404 (inactive).

With `COCC(=C=CC[C@H](O)c1ccccc1OCCO)C[C@H](O)c1ccccn1`, the composite z-score was -0.109 in test [1]; -0.169 in test [2]; -0.128 in test [3]; 0.4 in test [4]; -0.548 in [5]; -0.409 in test [6]. Moreover, the composite z-score in [7] is 0.0876; in test [9], 0.0547; in test [10] it was -0.0994; in [11], 1.14; in test [15], 3.35; in test [17], -0.138. Besides, the composite z-score in test [18] is 0.808; in [19], -0.0439; in test [20] it was 0.122. The z-score in [8] is -0.996 (inactive); in test [12], 0.636 (inactive); in [13], -0.422 (inactive); in test [14], -0.505 (inactive); in test [16], 0.723 (inactive).

On to `CCOC(=O)C[C@H]1[C@H](OC(=O)Cc2ccc3c(c2)OCO3)[C@@H](NC(=O)C2CCCCC2)c2cc(OCCCO)ccc2N1C(=O)c1ccccc1`, for which the composite z-score in test [1] was 0.0113; in test [2], -0.155; in [3], -0.112; in [4] it was 0.117; in test [5], 0.0925; in test [6], -0.127. The composite z-score in test [7] was 0.65; in test [9] it was -0.0611; in test [10], -0.0994; in [11], 1.05; in test [15], 0.618; in test [17] it was -0.248. The values for the composite z-score in test [18], in test [19] and in [20] were 0.0367, 0.255 and -0.0452, respectively. In addition, the z-score in test [8] is -1.14 (inactive); in test [12], 0.193 (inactive); in test [13], -0.432 (inactive); in test [14], 0.36 (inactive); in test [16] it was 2.58 (inactive).

In the case of `[N-]=[N+]=Nc1ccccc1[C@@H]1OC(c2ccc(OCCCO)cc2)=N[C@]1(Cc1ccccc1)C(=O)O`, the composite z-score in [1] was -0.0974; in test [2], 0.396; in test [3], -0.0178; in test [4] it was 0.366; in test [5] it was 0.828; in [6] it was 1.42. The composite z-score in [7] was 1.22; in test [9], 1.39; in test [10], -0.126; in test [11], 1.56; in [15] it was 2.43; in test [17] it was 0.106. The values for the composite z-score in test [18], in test [19] and in [20] were 0.522, 1.05 and -0.268, respectively. Also, the z-score is 0.235 (inactive) in test [8]; 0.85 (inactive) in test [12]; 0.594 (inactive) in test [13]; 1.82 (inactive) in test [14]; 0.779 (inactive) in test [16].

(Values after PubChem BioAssay.)
